Bioassay records: PubChem, National Center for Advancing Translational Sciences (NCATS)
The list is not random: actives were taken first. Their share in the collection is about 2.2%.
aSyn yeast inh = rescues yeast growth from alpha-synuclein toxicity | Yeast expressing alpha-synuclein, growth rescue, BacTiter-Glo, 24 h | Potency, µM (top dose mostly 46.1 µM), usual class: activators | actives 0.14% (n = 370,000) | AID 652106; also: nearly all actives have a fitted effect of over 65% in size
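Galactose-induced alpha-syn yeast (OD600=0.02, raffinose-pregrown) + pinned cpd, 24 hr, 30 deg C; growth by BacTiter-Glo luminescence. Growth restoration scores as activation.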
FUS yeast rescue = FUS proteinopathy suppression in yeast | S. cerevisiae FUS-expressing, growth rescue, OD600, 24 h | Potency, µM (titrated, usually from 76.6 µM), actives largely listed as activators | actives 0.24% (n = 390,000) | AID 1347120; also: nearly all actives have a fitted effect of over 55% in size
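FUS-expressing yeast, raffinose-pregrown, induced in 2% galactose minimal medium at OD 0.005; compounds in a dilution series, 24hr at 30C. Growth restoration read as absorbance at 600 nm. CP55940 positive control, DMSO negative.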
Abeta rescue = A-beta toxicity reversal in yeast. actives 0.063% (n = 410,000). AID 1347071. yeast expressing A-beta42, growth rescue, OD600, 48 h; response scale: 0% DMSO, 100% iron-clioquinol control. Potency, µM (doses to about 46.1 µM), usual class: activators; also: nearly all actives have a fitted effect of over 55% in size
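Yeast growth medium received pinned compounds, then yeast cells expressing toxic A-beta were added; plates incubated at 30 C for 48 hr. Growth read as absorbance at 600 nm, normalized to DMSO and equimolar FeCl3 plus clioquinol controls.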
ERG Ets-DNA blk = ERG Ets/DNA interaction inhibition; P11308; fluorescence polarization, His-ERG Ets domain / labelled DNA; Potency, µM (titrated, usually from 76.9 µM), actives largely listed as inhibitors; actives 0.028% (n = 370,000); active = well fitted inhibition curve with a large enough effect in the polarisation, with a control signal flat; inconclusive = small, poorly fitted or top-dose-only effect, or effect the other way, or a change in a side signal; inactive = no such curve, though single readings can be large or run the other way; the % refers to the polarisation;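 also: polarization taken with two DNA probes labelled with fluorescein and Texas red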
Target sequence (P11308 whole entry, looked up, the tested form may be a part): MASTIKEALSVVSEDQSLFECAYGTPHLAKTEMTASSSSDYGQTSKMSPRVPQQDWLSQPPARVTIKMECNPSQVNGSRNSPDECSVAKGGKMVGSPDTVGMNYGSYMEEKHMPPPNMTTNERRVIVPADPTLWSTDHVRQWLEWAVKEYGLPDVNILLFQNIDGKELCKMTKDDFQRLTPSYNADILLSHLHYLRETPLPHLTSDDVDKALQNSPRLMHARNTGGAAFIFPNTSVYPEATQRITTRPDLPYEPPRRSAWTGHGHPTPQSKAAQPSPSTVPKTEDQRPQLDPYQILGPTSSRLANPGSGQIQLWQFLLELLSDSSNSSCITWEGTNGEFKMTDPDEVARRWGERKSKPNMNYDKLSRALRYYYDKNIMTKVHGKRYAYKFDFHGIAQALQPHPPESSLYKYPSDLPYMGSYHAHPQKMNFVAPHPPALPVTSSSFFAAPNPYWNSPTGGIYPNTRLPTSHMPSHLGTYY
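His-tagged ERG Ets domain (1 uM in the protein solution; 300mM KCl, 50mM Tris-HCl, 1mM EDTA, 1mM DTT, pH 7.5) received compound, then a probe mix of 5 nM fluorescein-DNA and 100nM Texas-615-DNA. Fluorescence polarization was read for both dyes.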
TDP-43 yeast inh = inhibitors of TDP-43 toxicity in yeast | TDP-43 expressing yeast growth rescue, BacTiter-Glo, 24 h | Potency, µM (titrated, usually from 46.1 µM), actives largely listed as activators | actives 1.8% (n = 410,000); also: nearly all actives have a fitted effect of over 50% in size
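Yeast expressing TDP-43 (pregrown in raffinose, seeded at OD600=0.02 in galactose medium) exposed to compounds 24 hr at 30 deg C. Growth read by BacTiter-Glo luminescence; rescue of toxicity appears as increased signal.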
Mito fusion yeast = inhibitors of mitochondrial division or activators of mitochondrial fusion; actives 0.23% (n = 320,000); Potency, µM (top dose mostly 46.1 µM), most hits filed as activators; AID 485298; S. cerevisiae fusion-defective mutant growth rescue, CellTiterGlo 48 h; also: nearly all actives have a fitted effect of over 45% in size
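Growth-rescue viability read-out: after 48 h at the non-permissive 37C in glycerol/ethanol YPEG, yeast mitochondrial fusion mutants are measured by CellTiterGlo luminescence; compounds (23 nl pinned per well) restoring growth score as division inhibitors or fusion activators.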
Hits are given with their value; [ ] = dose if it differs, or a comment. Unless noted, calls follow the shape of the dose curve; as a rule, active = well fitted curve in the direction sought with a large enough effect; inconclusive = small, poorly fitted or top-dose-only effect, or another doubt; inactive = no such curve, though single readings can be large; an effect the other way counts as inactive or inconclusive.

N=c1nc2n(cc1F)C1OC(CO)C(O)C1O2 (configuration not stated) was read as aSyn yeast inh inactive, Abeta rescue inactive, ERG Ets-DNA blk inactive and TDP-43 yeast inh inactive.
For CSc1ccccc1OCc1cc(C(=O)NCc2cnc(C)cn2)no1 the results were aSyn yeast inh inactive, FUS yeast rescue inactive, Abeta rescue inactive, ERG Ets-DNA blk inactive, TDP-43 yeast inh 11µM and Mito fusion yeast inactive.
Cc1ccc(S(=O)(=O)N2CCN(C(=O)CCOc3cc(C)ccc3C)CC2)cc1 was read as aSyn yeast inh inactive, FUS yeast rescue inactive, Abeta rescue inactive, ERG Ets-DNA blk inactive, TDP-43 yeast inh 35.5µM and Mito fusion yeast inactive.
For O=C1CCC[C@@H]2Cc3[nH]c4c(Cl)ccc(Cl)c4c3[C@@H]3CCN1[C@H]23 the results were aSyn yeast inh inactive, FUS yeast rescue inactive, Abeta rescue inactive, ERG Ets-DNA blk inactive, TDP-43 yeast inh 28.2µM and Mito fusion yeast inactive.
For CC1CCN(C(=O)c2cc3c(=O)n(C)c4ccccc4c3s2)CC1 the results were FUS yeast rescue inactive, Abeta rescue inactive, ERG Ets-DNA blk inactive and TDP-43 yeast inh inactive.
Screening Nc1nc(-c2ccccc2)c(-c2ccccc2)s1 returned aSyn yeast inh inactive, FUS yeast rescue inactive, Abeta rescue inactive, ERG Ets-DNA blk inactive, TDP-43 yeast inh inactive and Mito fusion yeast inactive.
CC(=O)Nc1ccc(NC(=O)c2cc(C)nn2-c2ccccc2)cc1 was read as aSyn yeast inh inactive, FUS yeast rescue inactive, Abeta rescue inactive, ERG Ets-DNA blk inactive, TDP-43 yeast inh inactive and Mito fusion yeast inactive.
CC(=O)CSc1nnc2c3ccccc3nc(C(C)(C)C)n12 was read as aSyn yeast inh inactive, FUS yeast rescue inactive, Abeta rescue inactive, ERG Ets-DNA blk inactive, TDP-43 yeast inh 14µM and Mito fusion yeast inactive.
For O=C(N1CCN(c2ccccn2)CC1)N1c2ccccc2Sc2ccccc21 the results were aSyn yeast inh inactive, FUS yeast rescue inactive, Abeta rescue inactive, ERG Ets-DNA blk inactive, TDP-43 yeast inh inactive and Mito fusion yeast 11.2µM.
`COc1ccc(N2CCN(C(=O)c3nc(SC)ncc3Cl)CC2)cc1` gave FUS yeast rescue inactive, Abeta rescue inactive, ERG Ets-DNA blk inactive and TDP-43 yeast inh 20µM.
For Cc1ccccc1S(=O)(=O)N1[C@@H](c2ccccc2)C(C(=O)O)=CC[C@H]1c1ccc(Cl)cc1 the results were aSyn yeast inh inactive, FUS yeast rescue inactive, Abeta rescue inactive, ERG Ets-DNA blk inactive, TDP-43 yeast inh inconclusive and Mito fusion yeast inactive.
`O=C(Nc1nc(-c2ccco2)c(-c2ccco2)s1)C1CCC1` gave aSyn yeast inh inactive, FUS yeast rescue inactive, Abeta rescue inactive, ERG Ets-DNA blk inactive, TDP-43 yeast inh 35.5µM and Mito fusion yeast inconclusive.
For CCOc1ccccc1NC(=O)C1CCN(S(=O)(=O)c2cccs2)CC1 the results were FUS yeast rescue inactive, Abeta rescue inactive, ERG Ets-DNA blk inactive and TDP-43 yeast inh inactive.
`Cc1ccc(C2CC(c3cccs3)=NN2C(=O)c2ccc(Br)o2)cc1` (configuration not stated) gave aSyn yeast inh inactive, FUS yeast rescue inactive, Abeta rescue inactive, ERG Ets-DNA blk inactive, TDP-43 yeast inh inactive and Mito fusion yeast 2.8µM.
O=C(NCc1ccccc1)C1Cc2c(-c3ccc(Cl)cc3)ccnc2O1 (configuration not stated) was read as aSyn yeast inh inconclusive, FUS yeast rescue inactive, Abeta rescue inactive and TDP-43 yeast inh 20µM.
For CC(=O)/C(CN1CCCCC1)=N\O the results were aSyn yeast inh inactive, FUS yeast rescue inactive, Abeta rescue inactive, TDP-43 yeast inh inactive and Mito fusion yeast inactive.
For COc1ccc(N2CCN(C(=O)c3cn(C4CCCC4)c(=O)c4c3c3ccccc3n4C)CC2)cc1 the results were aSyn yeast inh inactive, FUS yeast rescue inconclusive, Abeta rescue inactive, ERG Ets-DNA blk inactive, TDP-43 yeast inh 20µM and Mito fusion yeast inactive.
